Experiment [1] can be described thus: Human pregnane X receptor (PXR) small molecule agonists, qHTS cell viability counter screen (AID 1346977). Also: nearly all actives have a fitted effect of over 50% in size. In outline: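 Readout is CellTiter-Fluor fluorescence from PXR-Luc HepG2 cells. Plated cells rested 5hr, then were treated with compounds for 24hr at 37C and 5% CO2, with reagent present during the last hour.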
The nature of experiment [2]: Caspase-3/7 induction in HepG2 cells by small molecules, qHTS assay (AID 1346978). Also: nearly all actives have a fitted effect of over 15% in size. The essentials: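 Wild-type HepG2 cells, 2,000/well, settled 5 hr at 37 C and 5% CO2, then compound-treated for 17 hr; caspase-3/7 activity read by luminescent Caspase-Glo 3/7 after 30 min at room temperature.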
Experiment [3] in a line: Caspase-3/7 induction in CHO-K1 cells by small molecules, qHTS cell viability counter screen (AID 1346979). Also: nearly all actives have a fitted effect of over 35% in size. The essentials: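 To flag cytotoxic compounds, treated CHO-K1 wild-type cells were given CellTiter-Fluor at 16hr and read fluorescently after 1hr at 37C; the caspase-3/7 luminescence was measured in these same wells.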
A short description of experiment [4]: Caspase-3/7 induction in CHO-K1 cells by small molecules, qHTS assay (AID 1346980). Also: nearly all actives have a fitted effect of over 15% in size. The essentials: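 Wild-type CHO-K1 cells exposed to compounds for 17hr at 37 C, 5% CO2. Caspase-3/7 activity then measured by Caspase-Glo 3/7 luminescence after 30min at room temperature.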
A short description of experiment [5]: Caspase-3/7 induction in HepG2 cells by small molecules, qHTS cell viability counter screen (AID 1346981). Also: series mostly up to about 92 µM; nearly all actives have a fitted effect of over 30% in size. The essentials:
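Steps: seed 2,000 HepG2 cells per well; incubate 5 hr at 37 C; pin-add compounds in DMSO; incubate 16 hr; add CellTiter-Fluor; after 1 hr at 37 C and 5% CO2, read fluorescence.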

The target in experiment [6] is Nuclear receptor subfamily 1 group I member 2 (Homo sapiens) (UniProt O75469). Nature of the experiment: Human pregnane X receptor (PXR) small molecule agonists, qHTS assay (AID 1346982). Also: nearly all actives have a fitted effect of over 35% in size. Also: potency is read from the fitted curve at half-maximal effect. In outline:
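Agonist mode qHTS: PXR-Luc HepG2 cells plated 5 hr before DMSO-dissolved compounds were pinned in, cultured 24 hr at 37 C, 5% CO2; ONE-Glo luminescence readout.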

In experiment [7] the target is Nuclear receptor subfamily 1 group I member 2 (Rattus norvegicus) (UniProt Q9R1A7). Nature of the experiment: Rat pregnane X receptor (rPXR) activation by small molecules, qHTS assay (AID 1346983). Also: nearly all actives have a fitted effect of over 20% in size. To be noted: rPXR luciferase reporter cells, One-Glo luminescence, 24 h; max activation: hits give high values. The essentials:
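Cell-based rPXR activation assay: rPXR cells, 2,000 per well, rested 5hr at 37 C, then exposed to compounds in DMSO for 24 hr at 37 C. Luciferase activity read by One-Glo luminescence after 30 min at room temperature.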

For experiment [8], the target named is Nuclear receptor subfamily 1 group I member 2 (Homo sapiens) (UniProt O75469). Kind of experiment: CYP3A4 induction through human pregnane X receptor (PXR) by small molecules, qHTS assay (AID 1346984). Also: nearly all actives have a fitted effect of over 40% in size. The essentials:
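Steps: seed DPX-2 cells, 5 hr at 37C; pin-transfer compounds; 24 hr at 37C; add Luciferin-IPA (3uM final), 3 hr at 37C; add One-Glo, 30 min RT; read luminescence.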

Experiment [9] shares this target. Kind of experiment: Human pregnane X receptor (PXR) activation by small molecules, qHTS assay (AID 1346985). Also: nearly all actives have a fitted effect of over 40% in size. In outline: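 DPX-2 cells (HepG2 co-transfected with a PXR response element and a CYP3A4-promoter luciferase construct) were seeded at 2,000 per well, rested 5 hr at 37C, then exposed to DMSO-dissolved compounds for 24 hr. Activation was read as luciferase luminescence.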

Experiment [10] has as its target Cytochrome P450 2D6 (Homo sapiens) (UniProt P10635). Kind of experiment: Cytochrome P450 Family 2 Subfamily D Member 6 (CYP2D6) small molecule antagonists: luciferase reporter qHTS assay (AID 1671196). Also: nearly all actives have a fitted effect of over 50% in size. Also: potency is read from the fitted curve at half-maximal effect. In outline:
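P450-Glo format: CYP2D6 converts a proluciferin substrate to luciferin in an NADPH-driven reaction lasting 1 h at room temperature. Light output, proportional to CYP2D6 activity, reflects interference by test chemicals.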

Experiment [11] concerns the target Cytochrome P450 2C9 (Homo sapiens) (UniProt P11712). Kind of experiment: Cytochrome P450 Family 2 Subfamily C Member 9 (CYP2C9) small molecule antagonists: luciferase reporter qHTS assay (AID 1671198). Also: nearly all actives have a fitted effect of over 50% in size. Also: potency is read from the fitted curve at half-maximal effect. The essentials: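 P450-Glo proluciferin substrate with CYP2C9 enzyme; 10 min RT preincubation, then NADPH regeneration 1 h at 37C; luciferin detection reagent 20 min RT, luminescence in relative luminescence units.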

In experiment [12] the target is Cytochrome P450 1A2 (Homo sapiens) (UniProt P05177). Kind of experiment: Cytochrome P450 Family 1 Subfamily A Member 2 (CYP1A2) small molecule antagonists: luciferase reporter qHTS assay (AID 1671199). Also: nearly all actives have a fitted effect of over 50% in size. Also: potency is read from the fitted curve at half-maximal effect. The essentials:
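Inhibition of CYP1A2 conversion of proluciferin to luciferin, detected by luminescence. Reaction run 1 h at room temperature with NADPH regeneration after brief compound preincubation.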

The target in experiment [13] is Voltage-gated inwardly rectifying potassium channel KCNH2 (Homo sapiens) (UniProt Q12809). Kind of experiment: Human Ether-a-go-go-Related Gene (hERG) channel small molecule antagonists: fluorescence cell-based qHTS assay (AID 1671200). The essentials:
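Measured: Tl+ flux via fluorescence (480/540 nm) in hERG-expressing U2OS cells after 1 h dye loading at room temperature.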

Experiment [14] deals with Cytochrome P450 3A4 (Homo sapiens) (UniProt P08684). Nature of the experiment: Cytochrome P450 Family 3 Subfamily A Member 4 (CYP3A4) small molecule antagonists: luciferase reporter qHTS assay (AID 1671201). In outline: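 Setup: enzyme-substrate mix, compound pin transfer, 10 min RT. Reaction: NADPH regeneration solution, 1 h RT. Readout: detection reagent stops turnover, luminescence measured after 20 min, expressed in relative luminescence units.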
Cytochrome P450 3A4 (Homo sapiens), sequence (P08684 whole entry, looked up): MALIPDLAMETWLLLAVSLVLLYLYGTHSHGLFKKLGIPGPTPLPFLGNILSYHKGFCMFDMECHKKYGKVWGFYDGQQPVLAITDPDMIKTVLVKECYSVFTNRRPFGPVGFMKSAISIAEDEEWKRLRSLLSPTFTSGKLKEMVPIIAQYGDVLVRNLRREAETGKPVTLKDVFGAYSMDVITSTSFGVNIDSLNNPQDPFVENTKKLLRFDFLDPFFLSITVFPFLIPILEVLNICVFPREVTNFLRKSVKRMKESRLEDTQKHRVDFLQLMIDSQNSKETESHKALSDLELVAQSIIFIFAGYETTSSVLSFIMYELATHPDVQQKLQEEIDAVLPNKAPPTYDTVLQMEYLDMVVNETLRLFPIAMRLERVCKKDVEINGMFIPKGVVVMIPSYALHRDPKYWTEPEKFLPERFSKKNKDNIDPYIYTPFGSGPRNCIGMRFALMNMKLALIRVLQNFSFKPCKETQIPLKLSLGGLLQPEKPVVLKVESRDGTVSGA

Experiment [15] concerns the target Cytochrome P450 2C19 (Homo sapiens) (UniProt P33261). Nature of the experiment: Cytochrome P450 Family 2 Subfamily C Member 19 (CYP2C19) small molecule antagonists: luciferase reporter qHTS assay (AID 1671197). Also: nearly all actives have a fitted effect of over 65% in size. Also: potency is read from the fitted curve at half-maximal effect. The essentials: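 Inhibition of CYP2C19 was scored from loss of luminescence in a P450-Glo proluciferin substrate assay, NADPH-started and run 1 h at 37C, with ketoconazole as positive control.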

The values below come from PubChem BioAssay (Tox21).

A number with no mark means an inactive call. Results filed as inconclusive are left out. The source made the active and inactive calls. Calls follow the shape of the dose curve; as a rule, active = well fitted curve in the direction sought with a large enough effect in the repeat runs; inconclusive = weak or mixed curves; inactive = no such curve, though single readings can be large; an effect the other way counts as inactive or inconclusive.
% is scaled to controls: 0 for no effect and ±100 for the full control effect.

Nuclear receptor subfamily 1 group I member 2 (Rattus norvegicus), sequence (Q9R1A7 whole entry, looked up): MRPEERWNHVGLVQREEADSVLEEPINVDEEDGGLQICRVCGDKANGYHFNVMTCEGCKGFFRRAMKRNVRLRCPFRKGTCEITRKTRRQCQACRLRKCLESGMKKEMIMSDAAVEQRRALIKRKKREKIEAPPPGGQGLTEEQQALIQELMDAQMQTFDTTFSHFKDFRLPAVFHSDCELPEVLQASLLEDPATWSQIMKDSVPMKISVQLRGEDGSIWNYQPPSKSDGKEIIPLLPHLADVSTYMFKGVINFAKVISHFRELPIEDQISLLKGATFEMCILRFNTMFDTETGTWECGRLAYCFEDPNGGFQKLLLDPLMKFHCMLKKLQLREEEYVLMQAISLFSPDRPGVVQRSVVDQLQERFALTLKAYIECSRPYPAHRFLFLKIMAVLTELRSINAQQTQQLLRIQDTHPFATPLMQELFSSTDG
Cytochrome P450 2D6 (Homo sapiens), sequence (P10635 whole entry, looked up): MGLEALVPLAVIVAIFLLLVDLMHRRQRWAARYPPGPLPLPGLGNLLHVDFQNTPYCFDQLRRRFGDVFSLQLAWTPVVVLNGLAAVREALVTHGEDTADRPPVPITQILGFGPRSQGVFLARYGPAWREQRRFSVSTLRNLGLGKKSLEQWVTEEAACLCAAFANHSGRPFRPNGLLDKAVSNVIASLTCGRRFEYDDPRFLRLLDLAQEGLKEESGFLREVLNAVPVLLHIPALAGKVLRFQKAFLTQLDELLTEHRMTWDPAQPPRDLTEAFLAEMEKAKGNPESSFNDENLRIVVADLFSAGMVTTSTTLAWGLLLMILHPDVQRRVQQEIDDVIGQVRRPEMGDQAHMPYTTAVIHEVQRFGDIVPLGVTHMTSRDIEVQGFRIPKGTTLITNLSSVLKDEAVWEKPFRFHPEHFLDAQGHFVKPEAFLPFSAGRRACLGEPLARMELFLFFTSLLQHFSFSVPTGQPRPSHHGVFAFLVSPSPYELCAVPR
Cytochrome P450 2C9 (Homo sapiens), sequence (P11712 whole entry, looked up): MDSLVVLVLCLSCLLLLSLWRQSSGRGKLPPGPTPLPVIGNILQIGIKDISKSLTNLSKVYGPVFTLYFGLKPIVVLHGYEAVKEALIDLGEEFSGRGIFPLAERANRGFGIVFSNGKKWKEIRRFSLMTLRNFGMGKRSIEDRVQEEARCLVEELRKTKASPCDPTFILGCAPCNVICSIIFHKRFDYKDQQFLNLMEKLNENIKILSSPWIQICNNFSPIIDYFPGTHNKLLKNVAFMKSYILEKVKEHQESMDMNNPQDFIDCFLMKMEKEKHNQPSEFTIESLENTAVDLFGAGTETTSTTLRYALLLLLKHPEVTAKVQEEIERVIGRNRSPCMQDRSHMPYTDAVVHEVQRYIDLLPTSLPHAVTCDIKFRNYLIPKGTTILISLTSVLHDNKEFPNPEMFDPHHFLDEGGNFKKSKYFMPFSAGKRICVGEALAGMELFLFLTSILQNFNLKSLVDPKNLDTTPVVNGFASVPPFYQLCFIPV
Cytochrome P450 1A2 (Homo sapiens), sequence (P05177 whole entry, looked up): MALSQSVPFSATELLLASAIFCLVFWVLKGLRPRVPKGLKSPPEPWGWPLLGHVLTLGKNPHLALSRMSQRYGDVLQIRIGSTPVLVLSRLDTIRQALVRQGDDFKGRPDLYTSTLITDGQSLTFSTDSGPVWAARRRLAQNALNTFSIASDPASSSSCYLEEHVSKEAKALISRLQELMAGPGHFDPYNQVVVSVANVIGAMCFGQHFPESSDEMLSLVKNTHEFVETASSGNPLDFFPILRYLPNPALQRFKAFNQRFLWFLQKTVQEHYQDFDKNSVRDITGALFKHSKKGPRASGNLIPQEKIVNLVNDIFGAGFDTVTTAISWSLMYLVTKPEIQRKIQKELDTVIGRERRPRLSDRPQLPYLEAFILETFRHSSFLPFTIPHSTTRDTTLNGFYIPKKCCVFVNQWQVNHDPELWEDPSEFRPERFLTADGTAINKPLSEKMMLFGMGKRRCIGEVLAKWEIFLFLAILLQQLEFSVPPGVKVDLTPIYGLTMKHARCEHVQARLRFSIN
Cytochrome P450 2C19 (Homo sapiens), sequence (P33261 whole entry, looked up): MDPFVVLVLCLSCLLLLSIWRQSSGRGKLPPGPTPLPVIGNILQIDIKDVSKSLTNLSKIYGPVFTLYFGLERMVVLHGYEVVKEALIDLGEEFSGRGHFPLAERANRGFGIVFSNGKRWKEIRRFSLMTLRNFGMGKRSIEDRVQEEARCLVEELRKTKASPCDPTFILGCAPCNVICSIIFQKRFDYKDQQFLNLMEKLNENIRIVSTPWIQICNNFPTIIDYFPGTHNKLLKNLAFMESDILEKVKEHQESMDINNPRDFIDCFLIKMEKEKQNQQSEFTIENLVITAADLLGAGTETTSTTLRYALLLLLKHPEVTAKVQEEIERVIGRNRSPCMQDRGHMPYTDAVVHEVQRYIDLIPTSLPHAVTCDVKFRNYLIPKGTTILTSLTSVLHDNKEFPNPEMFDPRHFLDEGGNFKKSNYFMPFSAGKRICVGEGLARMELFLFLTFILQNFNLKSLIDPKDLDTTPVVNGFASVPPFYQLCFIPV
Nuclear receptor subfamily 1 group I member 2 (Homo sapiens), sequence (O75469 whole entry, looked up): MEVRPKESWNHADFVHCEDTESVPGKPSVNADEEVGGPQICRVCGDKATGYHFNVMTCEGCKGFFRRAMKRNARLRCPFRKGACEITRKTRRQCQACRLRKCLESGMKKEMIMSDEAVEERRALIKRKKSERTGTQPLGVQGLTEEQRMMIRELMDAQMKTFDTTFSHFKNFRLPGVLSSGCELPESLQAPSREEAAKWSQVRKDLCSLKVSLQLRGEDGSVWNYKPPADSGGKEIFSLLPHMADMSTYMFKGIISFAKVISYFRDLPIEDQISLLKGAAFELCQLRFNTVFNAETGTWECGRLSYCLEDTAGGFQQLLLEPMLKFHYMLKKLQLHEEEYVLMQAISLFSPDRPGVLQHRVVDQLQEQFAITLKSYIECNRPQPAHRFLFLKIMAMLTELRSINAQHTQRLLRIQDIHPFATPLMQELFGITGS
Voltage-gated inwardly rectifying potassium channel KCNH2 (Homo sapiens), sequence (Q12809 whole entry, looked up): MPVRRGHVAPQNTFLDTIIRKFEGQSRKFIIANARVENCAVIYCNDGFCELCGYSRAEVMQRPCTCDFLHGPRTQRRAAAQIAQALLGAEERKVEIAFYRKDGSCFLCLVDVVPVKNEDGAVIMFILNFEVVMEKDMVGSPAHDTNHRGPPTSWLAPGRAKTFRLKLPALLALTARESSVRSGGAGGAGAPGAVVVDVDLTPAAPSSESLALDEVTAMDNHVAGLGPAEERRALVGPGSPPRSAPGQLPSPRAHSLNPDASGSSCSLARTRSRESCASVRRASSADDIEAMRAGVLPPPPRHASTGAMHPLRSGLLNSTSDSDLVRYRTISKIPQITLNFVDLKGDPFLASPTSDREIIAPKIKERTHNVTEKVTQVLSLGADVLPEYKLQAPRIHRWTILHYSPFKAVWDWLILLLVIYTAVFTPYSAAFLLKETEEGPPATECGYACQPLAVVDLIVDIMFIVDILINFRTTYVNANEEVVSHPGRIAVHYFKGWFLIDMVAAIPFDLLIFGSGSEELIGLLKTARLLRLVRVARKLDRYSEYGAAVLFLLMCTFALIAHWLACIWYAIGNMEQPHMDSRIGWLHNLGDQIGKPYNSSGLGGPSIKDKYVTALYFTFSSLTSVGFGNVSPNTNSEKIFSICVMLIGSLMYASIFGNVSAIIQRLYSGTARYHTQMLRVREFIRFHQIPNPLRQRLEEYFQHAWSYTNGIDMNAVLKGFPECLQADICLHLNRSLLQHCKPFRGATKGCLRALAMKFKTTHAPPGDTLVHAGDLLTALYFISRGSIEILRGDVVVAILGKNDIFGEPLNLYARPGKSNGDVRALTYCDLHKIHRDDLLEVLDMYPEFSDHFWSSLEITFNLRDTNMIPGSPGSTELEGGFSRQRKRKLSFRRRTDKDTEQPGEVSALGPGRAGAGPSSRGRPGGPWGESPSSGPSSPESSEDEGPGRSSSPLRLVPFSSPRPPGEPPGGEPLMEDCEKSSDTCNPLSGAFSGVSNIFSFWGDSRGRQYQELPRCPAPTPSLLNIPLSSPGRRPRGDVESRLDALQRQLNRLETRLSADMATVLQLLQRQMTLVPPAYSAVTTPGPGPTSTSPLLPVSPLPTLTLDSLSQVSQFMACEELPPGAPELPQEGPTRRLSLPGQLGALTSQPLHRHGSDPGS

Consider `C[N+](C)(C)CCOC(=O)CCC(=O)OCC[N+](C)(C)C`, for which the Potency entry in experiment [1], in experiment [2], in experiment [3], in experiment [4], in experiment [5] and in experiment [6] was “inactive” each time. The Potency entry in [8], in experiment [9], in experiment [10], in [11], in experiment [12] and in experiment [13] was “inactive” throughout. Also, the Potency result in experiment [14] is “inactive”. For the same compound, the max activation in [7] was -0.297%.
With `O=S(c1cc(Cl)cc(Cl)c1O)c1cc(Cl)cc(Cl)c1O`, the Potency entry in experiment [1], in experiment [2], in [3], in experiment [4], in experiment [5] and in [6] was “inactive” throughout. Further, the Potency entry in [8], in experiment [10] and in experiment [14] was “inactive” throughout. Also, the max activation in experiment [7] is -2.94%. Further, the Potency in experiment [11] was 17.4 µM (active).
On to `COc1cc(Cl)ccc1Oc1ccc(Cl)cc1Cl`, for which the Potency entry in [1], in [2], in [3], in experiment [4], in experiment [5] and in experiment [10] was “inactive” in each case. Besides, the Potency result in experiment [13] is “inactive”. The Potency in [6] is 26.5 µM (active); in [15] it was 1.23 µM (active); in experiment [11], 19.5 µM (active); in experiment [12] it was 12.3 µM (active).
As to `COc1ccnc(CS(=O)c2nc3ccc(OC(F)F)cc3[nH]2)c1OC` (centres undefined), the Potency result in experiment [1], in experiment [2], in experiment [3], in [4], in experiment [5] and in experiment [6] was “inactive” in each case. The max activation in experiment [7] is 0.184%. Also, the Potency in experiment [15] is 13.8 µM (active); in [11], 34.7 µM (active); in experiment [12], 17.4 µM (active).
Consider `CCCCCCCCCOS(=O)(=O)O`, for which the Potency entry in experiment [1], in experiment [2], in experiment [3], in [4], in [5] and in experiment [6] was “inactive” throughout. In addition, the Potency entry in experiment [10], in [13] and in [14] was “inactive” throughout. In addition, the values for the Potency in [15] and in [11] were 79.6 µM (active) and 22.4 µM (active), respectively.
Consider `CC(C)(C)OCC1CO1` (centres undefined), for which the Potency result in experiment [1], in experiment [2], in experiment [3], in experiment [4], in experiment [5] and in experiment [6] was “inactive” in each case. Moreover, the Potency entry in experiment [10], in experiment [15], in [11], in [12], in [13] and in [14] was “inactive” throughout.
As to `CN(C)CCN(Cc1ccsc1)c1ccccn1`, the Potency result in experiment [1], in experiment [2], in experiment [3], in experiment [4], in experiment [5] and in experiment [6] was “inactive” each time. The Potency entry in experiment [15], in [11], in experiment [12], in experiment [13] and in experiment [14] was “inactive” each time. For the same compound, in experiment [10], the Potency was 3.89 µM (active).
Regarding `Nc1ncn([C@H]2C[C@H](O)[C@@H](CO)O2)c(=O)n1`, the Potency result in experiment [1], in experiment [2], in experiment [3], in experiment [4], in [5] and in [6] was “inactive” each time. The Potency result in [8], in [9], in experiment [10], in experiment [15], in experiment [11] and in experiment [12] was “inactive” each time. For the same compound, the Potency result in experiment [13] and in experiment [14] was “inactive” throughout. The max activation in experiment [7] is 10.4%.
Turning to `Cc1ncc(CO)c(C=O)c1O`, the Potency result in experiment [1], in experiment [2], in [3], in experiment [4], in experiment [5] and in experiment [6] was “inactive” each time. Moreover, the Potency entry in [8], in experiment [9], in experiment [10], in [15], in experiment [11] and in experiment [14] was “inactive” each time. The max activation in [7] is -0.222%.
